# About 5,100 (6%) of roughly 85,000 compounds were called active. The sample as a whole holds a higher share of actives than the screen did. A number with no mark means an inactive call.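 The calls were made as follows: active = viability at or below 40%; inactive = viability above 40%.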
# Experiment: proliferation blockers of H69AR lung cancer cells, primary screen, cell-based, human, 86K library (AID 598);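 also: multidrug resistant small cell line overexpressing MRP-1 efflux transporter; 100% = mean luminescence of untreated control wells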
# Conditions: H69AR lung tumor viability, ATP luminescence, 72 h; at 10 µM; stronger effect = lower value
row,Compound,viability
1,O=C1C2C3C=CC(C4CC34)C2C(=O)N1/N=C/c1ccc(-c2ccccc2[N+](=O)[O-])o1 (stereo not given),86.5%
2,Cc1ccc(S(=O)(=O)N2CC(=O)Nc3ccccc32)cc1C,102%
3,N#Cc1c(N)nc2c3c(sc(=N)c2c1N)NC(=O)CC3c1ccccc1Cl (stereo not given),113%
4,COc1ccc(OC)c(Nc2nc(-c3ccc(O)c(O)c3)cs2)c1,30.8% (active)
5,Cc1cc(=O)[nH]c(SCc2cccc(F)c2)n1,106%
6,O=c1c2ccccc2nc(CSc2nnnn2-c2ccccc2)n1-c1ccccc1,15.1% (active)
7,COc1ccc(CCn2c(-c3ccco3)nc3nc4ccccc4nc32)cc1OC,55.4%
8,O=C(CC(NCCN1CCOCC1)C(=O)O)Nc1cccc(Cl)c1 (stereo not given),94.2%
9,O=C(COc1ccc(S(=O)(=O)NCc2ccccc2)cc1)N1CCOCC1,97.4%
10,CCN1CCCC1Cn1cnc2c([nH]c3cc(OC)ccc32)c1=O (stereo not given),79.9%
11,Cc1ccccc1-n1c(SCC(=O)NCc2cccs2)nnc1-c1ccncc1,89.8%
12,COCCNC(=O)C(c1ccc(C)o1)N(Cc1cccs1)C(=O)c1snc(C(N)=O)c1N (stereo not given),91.2%
13,CCOCc1nnc(NC(=O)CSc2ccc(C)cc2)s1,94.8%
14,c1ccc(Nc2nc(N3CCOCC3)c3ccccc3n2)cc1,95.8%
15,CCN1C(=O)/C(=C2/Sc3ccc(OC)cc3N2C)SC1=Nc1ccc(C)cc1,66.1%
16,CC1CC(C)CN(CC(=O)N2c3ccccc3CCc3ccccc32)C1 (stereo not given),82.7%
17,CCCc1[nH]nc2c1C(c1ccc(Br)s1)C(C#N)=C(N)O2 (stereo not given),1.42% (active)
18,Cc1ccc(CN(N=Nc2nonc2N)c2nonc2N)c(C)c1,79.6%
19,COc1ccc(-c2cc(C(=O)NCc3ccco3)no2)cc1OC,100%
20,COc1ccc(CC(=O)Nc2ccc(-c3nnc(-c4ccccc4)o3)cc2)cc1,58.1%
21,CCN1C(=O)/C(=C2\SC(N3CCCCC3)=NC2=O)c2ccccc21,67.4%
22,Cc1cc(NC(=O)CSc2nc(C(C)C)nc3sc4c(c23)CCC(C)C4)no1 (stereo not given),6.01% (active)
23,O=C(COc1ccccc1)Nc1nonc1NC(=O)COc1ccccc1,93.3%

row,Compound,viability
1,O=C(Nc1c(-c2ccccc2)nc2c(Br)cc(Br)cn12)c1ccco1,29.5% (active)
2,CCOC(=O)C1=C(CNC2CCCCC2)NC(=O)NC1c1cc(C)ccc1C (stereo not given),80.5%
3,O=C(c1cc2sccc2n1Cc1ccc(F)cc1)N1CCc2ccccc21,76%
4,CC(=O)c1ccc(S(=O)(=O)N2CCN(c3nc4c(C)c(C)ccc4cc3C#N)CC2)cc1,36% (active)
5,COC(=O)c1c(NC(=O)CSc2nncs2)sc2c1CCCCC2,50.8%
6,O=C(O)c1ccc(COCC(F)(F)F)cc1,98.2%
7,CCC(C)NC(=O)CSC1=Nc2ccccc2C2=NC(CCC(=O)NCc3ccco3)C(=O)N12 (stereo not given),90.7%
8,O=C(c1ccco1)N1CCN(C(=O)C2CCCN(S(=O)(=O)c3cccc4nsnc34)C2)CC1 (stereo not given),91.1%
9,CC(C)C(=O)Nc1ccc2c(c1)oc1ccccc12,55.1%
10,CCOc1ccc(S(=O)(=O)NCCSc2ccccc2)cc1,105%
11,CCOC(=O)c1ccc(COC(=O)CCc2nc(-c3ccccc3)c(-c3ccccc3)o2)cc1,71.5%
12,Cc1cccc(Cn2c(N3CCN(c4ccccc4)CC3)nc3c2c(=O)n(C)c(=O)n3C)c1,72.4%
13,COc1ccc2nc(SCC(=O)Nc3c(C)cc(C)cc3C)[nH]c2c1,71.7%
14,O=C(N/N=C/C=C/c1ccccc1)C1CC1(c1ccccc1)c1ccccc1 (stereo not given),98.1%
15,Cc1ccc(SC(=O)COc2ccc(C)c(C)c2)cc1,16.4% (active)
16,C=C(C)CSc1nc(N)c2c3c(sc2n1)CCC3,92.1%
17,Cn1ccs/c1=N\S(=O)(=O)c1ccc(C(C)(C)C)cc1,89.4%
18,Cc1cc(C)cc(N(CC(=O)Nc2c(C)n(C)n(-c3ccccc3)c2=O)S(C)(=O)=O)c1,93.1%
19,Fc1ccc2nc(N3CCCCC3)sc2c1,90%
20,CCOc1cccc(-n2nnnc2-c2ccc(OC)cc2)c1,15.2% (active)
21,C=C(C)Cn1c(SCC(=O)NCc2ccco2)nc2sc3c(c2c1=O)CCC3,49.4%
22,CCC(=O)Nc1ccc2c(c1)nc(CCN1CCN(C)CC1)n2C,74.1%

# Source: PubChem BioAssay AID598 (SRMLSC, 2007)
